These results are taken from PubChem BioAssay.

Test [1] in a line: binders of probe aFSTL3 on microarray, primary screen, stem cell growth factor project, biochemical, small-molecule microarray, fluorescence 635/667 (AID 1064).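 Note: measures binding of the biotinylated anti-FSTL3 antibody to printed compounds.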 The following applies: higher = more signal.
The nature of test [2]: binders from COS7 lysate, DM2A8 probe, primary screen, torsin A project, cell lysate, small-molecule microarray, fluorescence 635/667 (AID 1065). As to conditions: higher = more signal, COS7 lysate expressing mutant human TOR1A.
A short description of test [3]: binders of probe aFGF2 on microarray, primary screen, stem cell growth factor project, biochemical, small-molecule microarray, fluorescence 635/667 (AID 1067).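 Note: measures binding of biotinylated aFGF2 protein to printed compounds on slides; z-score merges feature fluorescence and signal-to-noise across triplicate slides.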 As to conditions: higher = more signal.
Test [4] is described as follows: binders of probe aFGF10 on microarray, primary screen, stem cell growth factor project, biochemical, small-molecule microarray, fluorescence 635/667 (AID 1071).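 Note: score merges 667 nm spot intensity and signal to noise from triplicate slides.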 The following applies: higher = more signal.
Test [5] has as its target Neurogenic locus notch homolog protein 2 (Homo sapiens) (UniProt Q04721). The experiment in a line: Notch2 binders on small-molecule microarrays, primary screen, biochemical, small-molecule microarray, 635 nm fluorescence, stem cell growth factors (AID 1073). The following applies: Notch2 binding, higher = more signal.
In test [6] the target is Pro-neuregulin-1, membrane-bound isoform (Homo sapiens) (UniProt Q02297). In words: NRG1 binders on small-molecule microarrays, primary screen, psychiatric disease protein project, biochemical, small-molecule microarray, fluorescence 635/667 (AID 1075).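 Note: score combines 667 nm spot fluorescence with signal to noise.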 The following applies: NRG1 binding, 635 nm fluorescence, higher = more signal.
Chain of Pro-neuregulin-1, membrane-bound isoform (Homo sapiens) (Q02297 whole entry, looked up, the tested form may be a part, canonical isoform): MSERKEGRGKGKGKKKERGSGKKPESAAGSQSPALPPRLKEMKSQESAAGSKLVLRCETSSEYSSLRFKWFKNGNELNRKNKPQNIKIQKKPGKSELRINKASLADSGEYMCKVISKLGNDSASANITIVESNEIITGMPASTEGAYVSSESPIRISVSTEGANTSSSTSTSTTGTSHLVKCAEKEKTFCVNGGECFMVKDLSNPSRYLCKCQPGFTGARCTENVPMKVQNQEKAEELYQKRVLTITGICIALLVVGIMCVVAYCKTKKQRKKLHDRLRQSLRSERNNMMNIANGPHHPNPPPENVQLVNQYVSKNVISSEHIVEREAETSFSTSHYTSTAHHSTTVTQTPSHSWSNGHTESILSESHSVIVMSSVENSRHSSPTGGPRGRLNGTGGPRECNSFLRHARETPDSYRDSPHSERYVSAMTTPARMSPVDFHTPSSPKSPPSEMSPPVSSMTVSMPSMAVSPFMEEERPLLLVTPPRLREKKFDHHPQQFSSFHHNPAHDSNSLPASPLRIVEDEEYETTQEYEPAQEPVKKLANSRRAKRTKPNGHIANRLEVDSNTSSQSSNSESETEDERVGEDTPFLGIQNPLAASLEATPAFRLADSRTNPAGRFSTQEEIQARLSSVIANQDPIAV
For test [7], the system named is Neuregulin-1 EGF-like domain. The experiment in a line: binders of neuregulin-1 EGF-like domain, primary screen, biochemical, small-molecule microarray, 635 nm fluorescence (AID 1081).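 Note: binding of the protein to compounds printed on small-molecule microarray slides.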 The following applies: small-molecule microarray binding, higher = more signal.
Test [8] is described as follows: FRG1 promoter luciferase signal modulators, primary screen, FRG1 inhibition for FSHD, cell-based, C2C12 myotubes, firefly/Renilla luciferase, luminescence (AID 1084). As to conditions: higher = more signal, called active from +8 up or from −8 down.
The nature of test [9]: binders of probe aFST on microarray, primary screen, stem cell growth factor project, biochemical, small-molecule microarray, fluorescence 635/667 (AID 1086).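 Note: score merges 667 nm fluorescence with signal-to-noise of each printed compound spot.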 The following applies: higher = more signal.
Test [10] can be described thus: binders of probe aHhip on microarray, primary screen, stem cell growth factor project, biochemical, small-molecule microarray, fluorescence 635/667 (AID 1087).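 Note: score merges spot fluorescence at 667nm with spot signal to noise ratio.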 The following applies: higher = more signal.
The subject of test [11] is PRMT1 (protein arginine N-methyltransferase 1). The experiment in a line: PRMT1 binders on small-molecule microarrays, primary screen, biochemical, small-molecule microarray, 635 nm fluorescence (AID 1088).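 Note: binding of Prmt1 protein to compounds spotted on small-molecule microarray slides.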 The following applies: small-molecule microarray binding, higher = more signal.
Test [12] is described as follows: yeast growth modulation, basal conditions, primary screen, YJM789 clinical isolate, OD600, 24 h (AID 1089).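 Note: growth of clinical yeast isolate S. cerevisiae YJM 789 seeded 1000 cells per well; test concentration not given here.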 As to conditions: S. cerevisiae YJM789 growth, higher = more signal, called active from +8 up or from −8 down.
Test [13] in a line: fission yeast growth modulation, primary screen, strain 972, OD600, 24 h, no modulator (AID 1090).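 Note: basal condition with compound alone and no growth modifier present; test concentration not given here.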 The following applies: S. pombe 972 growth, higher = more signal, called active from +8 up or from −8 down.
A short description of test [14]: S. cerevisiae growth modulation with rapamycin, primary screen, strain BY4716, OD600, 96 h (AID 1091). Note: test concentration not given here. The following applies: higher = more signal, called active from +8 up or from −8 down.
Test [15] concerns the target Torsin-1A-interacting protein 2 (Homo sapiens) (UniProt Q8NFQ8). The experiment in a line: LULL1 binders on small-molecule microarray, primary screen, cell lysate, human LULL1 lysate, 635/667 nm fluorescence (AID 1092).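 Note: probe is lysate of COS7 cells overexpressing human LULL1; score merges per-feature 667 nm fluorescence with signal-to-noise.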 The following applies: hLULL1 lysate binding, 635 nm fluorescence, higher = more signal.
The nature of test [16]: E. coli growth modulation, two-sided OD650, primary screen, E. coli filamentation project, strain DRC41, 24 h (AID 1093).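 Note: MC1000 strain lacking acrAB efflux and sulA so SOS filamentation is blocked; test concentration not given here.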 The following applies: OD650, 24 h, higher = more signal, called active from +8 up or from −8 down.
Test [17] is described as follows: small-molecule microarray binders of probe aLefty2, primary screen, biochemical, biotinylated probe, 635/667 nm fluorescence (AID 1094).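 Note: score merges spot fluorescence near 667 nm with spot signal-to-noise ratio.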 As to conditions: higher = more signal.
For test [18], the system named is Noggin (protein binding on small-molecule microarray). The experiment in a line: Noggin binders on small-molecule microarray, primary screen, biochemical, 635/667 nm fluorescence (AID 1095).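 Note: score merges 667 nm feature fluorescence with signal to noise over triplicate slides.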 As to conditions: 635 nm fluorescence, higher = more signal.
Test [19] deals with Neurogenic locus notch homolog protein 3 (Homo sapiens) (UniProt Q9UM47). In words: NOTCH3 binders on small-molecule microarray, primary screen, biochemical, 635/667 nm fluorescence (AID 1096). As to conditions: NOTCH3 binding, 635 nm fluorescence, higher = more signal.
The nature of test [20]: small-molecule microarray binders of probe aEGFR, primary screen, biochemical, biotinylated probe, 635/667 nm fluorescence (AID 1097).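 Note: probe is a biotinylated anti-EGFR antibody binding compounds printed on slides; score combines fluorescence near 667 nm and signal to noise of each spot.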 As to conditions: higher = more signal.

Activity calls are given as the source filed them.

Chain of Torsin-1A-interacting protein 2 (Homo sapiens) (Q8NFQ8 whole entry, looked up): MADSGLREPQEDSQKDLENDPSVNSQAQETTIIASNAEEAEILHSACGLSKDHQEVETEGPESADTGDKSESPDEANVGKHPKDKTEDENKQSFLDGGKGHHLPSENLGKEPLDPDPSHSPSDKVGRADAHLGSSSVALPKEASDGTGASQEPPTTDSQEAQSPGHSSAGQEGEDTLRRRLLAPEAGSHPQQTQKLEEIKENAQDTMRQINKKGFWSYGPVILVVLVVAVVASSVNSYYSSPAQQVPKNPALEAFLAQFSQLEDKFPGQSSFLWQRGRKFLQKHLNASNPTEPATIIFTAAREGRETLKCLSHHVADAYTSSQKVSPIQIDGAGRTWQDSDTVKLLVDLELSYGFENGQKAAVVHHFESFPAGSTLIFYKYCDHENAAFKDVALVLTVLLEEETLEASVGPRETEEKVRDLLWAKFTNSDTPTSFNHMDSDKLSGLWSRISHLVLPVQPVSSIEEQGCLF
Chain of Neurogenic locus notch homolog protein 2 (Homo sapiens) (Q04721 whole entry, looked up, canonical isoform): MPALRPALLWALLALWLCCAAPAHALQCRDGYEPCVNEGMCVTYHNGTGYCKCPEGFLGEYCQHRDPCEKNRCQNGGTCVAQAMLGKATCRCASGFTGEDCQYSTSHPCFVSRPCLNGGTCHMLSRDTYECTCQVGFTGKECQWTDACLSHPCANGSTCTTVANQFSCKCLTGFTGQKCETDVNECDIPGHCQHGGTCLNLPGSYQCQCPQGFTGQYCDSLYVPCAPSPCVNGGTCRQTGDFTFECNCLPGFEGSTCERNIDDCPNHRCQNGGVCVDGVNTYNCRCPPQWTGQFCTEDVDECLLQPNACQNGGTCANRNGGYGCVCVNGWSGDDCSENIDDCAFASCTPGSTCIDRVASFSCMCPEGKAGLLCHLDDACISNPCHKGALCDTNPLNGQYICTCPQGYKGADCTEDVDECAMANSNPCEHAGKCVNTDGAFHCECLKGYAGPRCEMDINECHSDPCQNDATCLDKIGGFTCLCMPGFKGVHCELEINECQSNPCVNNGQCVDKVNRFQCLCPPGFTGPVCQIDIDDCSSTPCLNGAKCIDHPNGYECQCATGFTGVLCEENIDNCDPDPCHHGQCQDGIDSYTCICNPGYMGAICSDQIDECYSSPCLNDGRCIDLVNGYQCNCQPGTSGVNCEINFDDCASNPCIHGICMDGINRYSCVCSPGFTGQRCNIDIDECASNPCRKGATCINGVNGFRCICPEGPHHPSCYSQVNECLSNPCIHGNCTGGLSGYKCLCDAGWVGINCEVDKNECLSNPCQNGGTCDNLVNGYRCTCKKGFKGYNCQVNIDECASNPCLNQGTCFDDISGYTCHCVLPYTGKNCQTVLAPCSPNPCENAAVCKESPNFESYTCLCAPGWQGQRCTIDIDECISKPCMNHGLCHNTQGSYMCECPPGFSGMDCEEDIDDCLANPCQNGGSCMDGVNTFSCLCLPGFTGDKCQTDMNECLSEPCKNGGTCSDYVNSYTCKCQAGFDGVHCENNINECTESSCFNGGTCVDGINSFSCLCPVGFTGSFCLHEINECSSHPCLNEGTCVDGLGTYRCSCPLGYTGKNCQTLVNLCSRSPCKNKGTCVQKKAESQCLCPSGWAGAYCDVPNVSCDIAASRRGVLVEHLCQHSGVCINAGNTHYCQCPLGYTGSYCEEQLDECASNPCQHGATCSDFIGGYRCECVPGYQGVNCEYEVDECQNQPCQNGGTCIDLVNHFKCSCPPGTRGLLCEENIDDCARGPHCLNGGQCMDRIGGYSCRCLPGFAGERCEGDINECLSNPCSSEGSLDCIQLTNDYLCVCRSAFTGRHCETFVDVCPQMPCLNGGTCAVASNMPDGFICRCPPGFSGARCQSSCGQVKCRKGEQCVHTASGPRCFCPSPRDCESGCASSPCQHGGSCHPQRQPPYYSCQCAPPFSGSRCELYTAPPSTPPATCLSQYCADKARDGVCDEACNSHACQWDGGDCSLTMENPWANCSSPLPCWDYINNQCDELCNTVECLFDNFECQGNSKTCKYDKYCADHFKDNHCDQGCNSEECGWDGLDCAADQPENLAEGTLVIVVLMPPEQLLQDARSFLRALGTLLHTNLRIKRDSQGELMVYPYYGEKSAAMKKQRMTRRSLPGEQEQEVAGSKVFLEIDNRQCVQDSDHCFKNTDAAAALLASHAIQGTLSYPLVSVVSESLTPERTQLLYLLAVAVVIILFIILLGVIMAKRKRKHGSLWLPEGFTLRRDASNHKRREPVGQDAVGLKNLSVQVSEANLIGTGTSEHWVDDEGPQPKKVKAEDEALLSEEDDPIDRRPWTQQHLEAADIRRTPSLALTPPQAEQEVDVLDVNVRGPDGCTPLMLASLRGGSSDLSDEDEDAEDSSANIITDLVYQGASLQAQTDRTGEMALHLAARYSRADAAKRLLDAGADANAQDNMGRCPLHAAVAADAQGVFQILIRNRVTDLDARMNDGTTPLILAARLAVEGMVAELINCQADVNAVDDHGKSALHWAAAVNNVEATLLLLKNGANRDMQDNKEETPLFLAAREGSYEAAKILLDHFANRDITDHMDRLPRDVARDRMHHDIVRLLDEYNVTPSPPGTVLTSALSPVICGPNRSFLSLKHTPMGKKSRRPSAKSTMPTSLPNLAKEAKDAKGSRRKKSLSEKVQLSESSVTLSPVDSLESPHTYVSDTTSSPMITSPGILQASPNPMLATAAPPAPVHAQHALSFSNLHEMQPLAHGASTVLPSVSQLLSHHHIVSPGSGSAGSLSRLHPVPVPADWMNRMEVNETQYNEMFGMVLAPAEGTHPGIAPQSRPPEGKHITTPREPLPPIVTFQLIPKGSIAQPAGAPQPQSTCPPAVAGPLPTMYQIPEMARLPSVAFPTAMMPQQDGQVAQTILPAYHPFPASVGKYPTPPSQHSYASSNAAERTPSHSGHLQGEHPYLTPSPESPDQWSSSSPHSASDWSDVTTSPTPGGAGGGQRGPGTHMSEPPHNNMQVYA

Regarding `Oc1ccc2cc[n+](Cc3cc4c(cc3Br)OCO4)cc2c1`, the composite z-score in test [1] was 0.254; in test [2], 0.0899; in test [3], -0.0148; in [4], -0.903; in test [5], -1.69; in [6] it was -0.614. The composite z-score in test [7] was 0.565; in test [9], -0.164; in test [10] it was -0.236; in test [11], 0.621; in test [15], -0.252; in test [17], 0.0894. For the same molecule, the figures for the composite z-score in test [18], in test [19] and in test [20] were -0.883, -1.11 and -0.211, respectively. Further, the z-score in test [8] is 0.985 (inactive); in test [12] it was 1.07 (inactive); in test [13], -1.41 (inactive); in test [14] it was 0.645 (inactive); in test [16], -0.603 (inactive).
On to `CCOC(=O)C1=C[C@@H](c2ccccc2)N(S(=O)(=O)c2ccc(C)cc2)[C@H]1c1ccc(OC)cc1`, for which the composite z-score in test [1] is 0.0896; in [2], 0.733; in [3] it was 0.479; in test [4] it was 0.848; in [5], 1.61; in [6] it was 1.02. Besides, the composite z-score in test [7] is 1; in test [9] it was 1.14; in test [10] it was 0.554; in test [11], 1.24; in test [15], 2.71; in test [17], 0.338. Also, the composite z-score in [18] was determined as 0.221; in test [19], 1.14; in test [20], 0.756. Moreover, the z-score was -2.76 (inactive) in test [8]; -1.13 (inactive) in test [12]; 1.29 (inactive) in test [13]; 0.698 (inactive) in test [14]; -0.685 (inactive) in test [16].
For `CCCC[C@@H]1C[C@H]1[C@@H](NC(=O)c1cccs1)c1ccccc1C(F)(F)F`, the composite z-score in test [1] worked out at 0.015; in test [2] it was 0.871; in test [3] it was 0.326; in [4], 0.256; in test [5] it was 0.803; in [6] it was 1.8. The composite z-score in test [7] is 1.1; in test [9] it was -0.517; in [10], -0.115; in [11], 0.72; in test [15], 3.12; in [17], 0.0864. Also, the composite z-score in test [18] is -0.597; in test [19] it was 0.168; in test [20], 0.0695. Also, the z-score in [8] is -0.0362 (inactive); in [12], 0.0064 (inactive); in test [13], -1.94 (inactive); in [14], 1.08 (inactive); in [16] it was -0.0873 (inactive).
Turning to `COCCOC(=O)N1C(=O)[C@@]2(c3cc(C#CC4=CCCCC4)ccc31)[C@H](c1ccccc1OCCO)N1[C@H](c3ccccc3)[C@H](c3ccccc3)OC(=O)[C@H]1[C@@H]2C(=O)NC[C@H](O)c1ccccc1`, the composite z-score was -0.223 in test [1]; 0.123 in test [2]; -0.0817 in test [3]; 0.345 in test [4]; 1.07 in test [5]; 0.298 in test [6]. For the same molecule, the composite z-score in test [7] is 1.23; in test [9] it was 0.635; in test [10], 0.115; in [11], 1.54; in [15], 2.54; in [17], -0.0671. Besides, the figures for the composite z-score in test [18], in test [19] and in [20] were 1.45, 1.07 and -0.0476, respectively. Further, the z-score in [8] was 0.204 (inactive); in test [12] it was 1.01 (inactive); in test [13], 0.785 (inactive); in test [14] it was 3.28 (inactive); in test [16], -0.314 (inactive).
On to `COC(=O)[C@@]1(Cc2ccc(OC)cc2)[C@H]2c3cc(C(=O)N4CCCC4)n(CCc4c[nH]c5ccc(O)cc45)c3C[C@H]2CN1C(=O)c1ccccc1`, for which the composite z-score in test [1] came out at 0.77; in test [2] it was 0.0885; in test [3] it was 0.155; in test [4] it was 0.897; in test [5], 1.7; in test [6], 1.44. Further, the composite z-score in test [7] was 1.37; in test [9] it was 1.46; in [10] it was -0.374; in [11] it was 0.66; in test [15] it was 3.16; in test [17] it was 0.379. Moreover, the composite z-score is -0.0208 in [18], 1.12 in test [19] and 0.262 in test [20]. The z-score in [8] was 0.829 (inactive); in test [12], 0.277 (inactive); in test [13], 1.16 (inactive); in test [14], 0.687 (inactive); in test [16], 0.573 (inactive).
`CC1CC/C=C\[C@H]2OC34C=CCN(Cc5ccccc5)C(=O)[C@H]3N(C(CO)C(C)C)C(=O)[C@@H]4C2C(=O)O1` (stereo not given in full): the composite z-score is 0.342 in test [1]; -0.153 in [2]; -0.049 in [3]; -0.0095 in test [4]; -0.68 in test [5]; 0.491 in test [6]. In addition, the composite z-score is 1.39 in test [7]; -0.368 in [9]; -0.0169 in test [10]; -0.856 in test [11]; 0.251 in [15]; -0.0042 in test [17]. For the same molecule, the composite z-score was -0.964 in test [18], -1.1 in [19] and 0.244 in test [20]. For the same molecule, the z-score was 1.32 (inactive) in test [8]; 0.0869 (inactive) in test [12]; -0.978 (inactive) in test [13]; 0.101 (inactive) in test [14]; 0.154 (inactive) in [16].
With `C=C(COC)/C(=C/C[C@H](OC(=O)c1ccncc1)c1ccc(CO)o1)c1cnc2ccccc2c1`, the composite z-score was 0.138 in test [1]; 0.47 in test [2]; -0.124 in test [3]; 0.741 in test [4]; 1.21 in test [5]; 0.98 in test [6]. Besides, the composite z-score in test [7] is 1.14; in test [9], -0.0236; in test [10] it was -0.113; in [11], 1.54; in test [15], 1.34; in [17], -0.114. For the same molecule, the composite z-score in test [18] is 0.84; in test [19], 1.09; in [20], -0.0805. Also, the z-score was 1.29 (inactive) in test [8]; 0.685 (inactive) in test [12]; -0.694 (inactive) in test [13]; 0.662 (inactive) in [14]; -0.148 (inactive) in [16].
For the molecule `CN(C)C(=O)[C@@]1(Cc2ccccc2CN=[N+]=[N-])N=C(c2ccc(OCCCO)cc2)O[C@H]1c1ccccc1N=[N+]=[N-]`, the composite z-score came to 0.388 in test [1]; 0.021 in test [2]; 0.0362 in test [3]; 1.2 in test [4]; 1.55 in [5]; 1.88 in [6]. Further, the composite z-score was 1.25 in [7]; 1.44 in test [9]; 0.0071 in test [10]; 1.43 in test [11]; 3.37 in [15]; 0.445 in test [17]. Besides, the composite z-score in test [18] stood at 0.452; in test [19] it was 1.14; in [20], 0.242. The z-score in test [8] is -1.34 (inactive); in test [12] it was -0.415 (inactive); in test [13], 0.417 (inactive); in test [14], 5.36 (inactive); in [16], 0.151 (inactive).
With `COC(=O)[C@@]1(Cc2ccc(OC)cc2)[C@H]2c3cc(C(=O)N(C)C)n(Cc4ccc(C)o4)c3C[C@H]2CN1C(=O)c1ccccc1`, the composite z-score was 0.429 in test [1]; -0.342 in [2]; 0.0807 in test [3]; 0.423 in test [4]; 1.61 in [5]; 1.85 in [6]. In addition, the composite z-score in test [7] came out at 1.24; in [9] it was 1.16; in test [10] it was 1.48; in test [11], 0.549; in test [15], 3.6; in [17], 0.347. For the same molecule, the values for the composite z-score in [18], in test [19] and in [20] were -0.263, 0.916 and 0.229, respectively. The z-score was -0.472 (inactive) in [8]; -0.529 (inactive) in test [12]; 0.805 (inactive) in [13]; 0.0527 (inactive) in [14]; 0.527 (inactive) in test [16].
